SMILES strings stand for the structures. Results filed as inconclusive are left out. Values without a mark were called inactive. Activity calls are given as the source filed them. The call rests on the fitted dose curve; in most records, active means well fitted cell-killing curve with a large enough effect; inconclusive means small, poorly fitted or top-dose-only effect, or effect the other way; inactive means no such curve, though single readings can be large or run the other way.
Potency means the concentration at half of the fitted maximal effect.

The nature of this test: Viability qHTS for spleen associated tyrosine kinase inhibitor (SYKi) drug resistant MV4-11 cells (AID 1963824). Further: nearly all actives have a fitted effect of over 35% in size. The following applies: SYKi-resistant MV4-11 viability, CellTiter-Glo, 72 h; series mostly up to 45 µM. A digest of the protocol: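 CellTiter-Glo luminescence, read 10 min after reagent addition, reports viability after a 72 hr compound exposure. Cells are an MV4-11 line made resistant to SYK inhibition, seeded at 500 per well onto compound-containing plates.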
For orientation: Quantitative high-throughput screening tests each substance at several concentrations.
In the case of `Cc1cc(C)nc(NS(=O)(=O)c2ccc(NC(=S)NC(=O)COc3ccc(Br)cc3Cl)cc2)n1`, the Potency entry is “inactive”. For the compound `CC(Cc1cccc(C(F)(F)F)c1)NCCOC(=O)c1ccccc1` (stereo not given), the Potency result was “inactive”. The same measure, in the same setting: the figure for `O=C1NC(=O)c2cc(Nc3ccccc3)c(Nc3ccccc3)cc21` is 9.2 µM (active); for `Fc1ccc(C(c2ccc(F)cc2)N2CCN(C/C=C/c3ccccc3)CC2)cc1` it is 21.1 µM (active). Consider `C[C@@H]1O[C@@H](O[C@H]2[C@H](OC(=O)[C@]34CCC(C)(C)C[C@H]3C3=CCC5[C@@]6(C)C[C@@H](O)[C@@H](O[C@@H]7O[C@H](CO)[C@@H](O)[C@H](O)[C@H]7O)[C@@](C)(CO)C6[C@H](O)C[C@@]5(C)[C@]3(C)CC4)OC[C@H](O)[C@@H]2O)[C@H](O)[C@H](O[C@@H]2OC[C@](O)(CO)[C@H]2O)[C@H]1O[C@@H]1OC[C@@H](O)[C@H](O[C@H]2O[C@H](C)[C@@H](O)[C@H](O)[C@@H]2O)[C@H]1O` (stereo not given in full), for which the viability, % of control is 86.5% [at 9.25 µM].

In the case of `COc1nnc2ccc(N3CCC(c4ccc(OCCN5CCN(C)C(=O)[C@H]5C)cc4)CC3)nn12`, the Potency was 0.0372 µM (active).

As for `CC1=C(c2ccc(NC(=O)c3c(F)cccc3F)cc2)CN(c2nccs2)CC1`, the Potency is 2.59 µM (active). The same measure, in the same setting: with `C=C(CCO)C(=O)OCC1OCC(OC(=O)C(=C)CCO[C@@H]2O[C@H](COC(=O)C(=C)CCO[C@@H]3O[C@H](CO)[C@@H](O)[C@H](O)[C@H]3O)[C@@H](O)[C@H](O)[C@H]2O)C(O)C1O` (stereo not given in full) the entry was “inactive”; with `CCC(C)/C=C(C)/C=C/C1=CC2=C(Cl)C(=O)C(C)(OC(C)=O)C(=O)C2=CN1C(CCC(=O)O)C(=O)O` (stereo not given), “inactive”. Same read-out and setting: the figure for `Oc1ccc([C@H]2COc3cc(O)ccc3C2)cc1` is 13 µM (active). The same measure, in the same setting: the figure for `CCN(CC)CCOCCOC(=O)C(CC)(CC)c1ccccc1` is 23.1 µM (active); for `O=C1CCCC2=C1C(c1ncccc1Br)N=C(Nc1nc3ccccc3o1)N2` (stereo not given) it is 2.59 µM (active); for `C=C[C@@H]1[C@H](O[C@@H]2O[C@H](CO)[C@@H](O)[C@H](O)[C@H]2O)OC=C(C(=O)O)[C@H]1CCOC(=O)/C=C/c1ccc(O)c(O)c1` it is “inactive”. In the case of `C=C[C@]1(C)C[C@H](O)[C@H]2C(=C)C(=O)O[C@@H]2[C@H]1C(=C)CO`, the Potency is 14.6 µM (active). Still for that read-out and setting: with `COc1ccc2cc(-c3cc(-c4cc(Cl)cc(Cl)c4)nn3C(C)c3ccc(C(=O)NCCC(=O)O)cc3)ccc2c1` (stereo not given) the figure was 25.9 µM (active).

For `Cc1ccccc1CN1CCn2c1nc1c(c2=O)CN(Cc2ccccc2)CC1`, the Potency result was “inactive”.

Consider `C=C1C(=O)OC2CC(C)C(CCC(C)O)=CCC12` (stereo not given), for which the Potency is 7.31 µM (active).

Consider `CCCCCCCCn1cc(CN(CC)CC)c2cc(-c3cnc(N)nc3)ccc21`, for which the Potency was 2.59 µM (active). On the same count and under the same terms, with `Cc1ccn(-c2cc(Cl)ccc2[C@@H](Oc2cc(-c3ccc(C[C@H](N)C(=O)O)cc3)nc(N)n2)C(F)(F)F)n1` the figure was 20.6 µM (active). On the same count and under the same terms, with `COC(=O)c1cc(CN2CCN(C(=N)N)CC2)cc(C(=O)N2CCN(C(=O)c3ccc(C(=N)N)cc3)CC2)c1` the entry was “inactive”; with `C[C@@H]1O[C@@H](O[C@H]2[C@H](OC(=O)[C@]34CCC(C)(C)C[C@H]3C3=CCC5[C@@]6(C)C[C@H](O)[C@H](O[C@@H]7O[C@H](CO)[C@@H](O)[C@H](O)[C@H]7O)[C@](CO)(C(=O)O)C6CC[C@@]5(C)[C@]3(C)C[C@H]4O)OC[C@H](O)[C@@H]2O)[C@H](O)[C@H](O)[C@H]1O[C@@H]1OC[C@@H](O)[C@H](O[C@@H]2OC[C@](O)(CO)[C@H]2O)[C@H]1O` (stereo not given in full), 0.776 µM (active); with `O=C(O)Cc1cn([C@@H]2OC[C@@H](O[C@@H]3O[C@H](CO)[C@@H](O)[C@H](O)[C@H]3O)[C@H](O)[C@H]2O[C@@H]2O[C@H](CO)[C@@H](O)[C@H](O)[C@H]2O)c2ccccc12`, “inactive”.

In the case of `FC(F)(F)c1ccc(/C=C/c2nc(COc3ccc(CCCCn4ccnn4)cc3)co2)cc1`, the Potency was 0.0263 µM (active). On the same count and under the same terms, the figure for `CC(=O)OC1C(O)CC2(C)C(CCC(C)C23Cc2c(O)cc(CO)c(C=O)c2O3)C1(C)C` (stereo not given) is 11.2 µM (active); for `CCC[C@@H]1O[C@@H]2C[C@H]3[C@@H]4CCC5=CC(=O)C=C[C@]5(C)[C@H]4[C@@H](O)C[C@]3(C)[C@]2(C(=O)CO)O1` it is 8.2 µM (active).

On to `COc1cc(F)c(F)c(Nc2ccc(I)cc2F)c1NS(=O)(=O)C1(CC(O)CO)CC1` (stereo not given), for which the Potency is 0.58 µM (active). For `CC(C)(C[C@@](O)(Cc1cc2ccncc2[nH]1)C(F)(F)F)c1cc(F)ccc1O`, the Potency is 2.31 µM (active). Still for that read-out and setting: with `N#CCc1ccc(O)cc1O[C@@H]1O[C@H](CO)[C@@H](O)[C@H](O)[C@H]1O` the entry was “inactive”; with `N#C/C(=C(\N)Sc1ccc(N)cc1)c1ccccc1C(F)(F)F`, 7.31 µM (active).

Turning to `O=C(CCO[C@@H]1O[C@H](CO)[C@@H](O)[C@H](O)[C@H]1O)c1ccc(O)cc1`, the Potency entry was “inactive”. In the case of `Cc1cc(N=Nc2ccc(S(=O)(=O)Nc3ccccn3)cc2)c(N)cc1O`, the Potency is 2.59 µM (active). Turning to `Cn1nccc1-c1ccccc1Oc1ccc(S(=O)(=O)Nc2nccs2)cc1C#N`, the Potency was 13 µM (active). Take `O=C1[C@H](O[C@@H]2O[C@H](CO)[C@@H](O)[C@H](O)[C@H]2O)Oc2ccccc2N1O`: the Potency entry was “inactive”. For the compound `CC(C)S(=O)(=O)NC[C@H](C)c1ccc(-c2ccc(CCNS(C)(=O)=O)cc2)cc1`, the Potency was 2.31 µM (active).

`C=C1C2(C)CC3C4(C)C=CC(=O)OC(C)(C)C4CCC3(C)C1(C(=O)OC)C(=O)C(C)(O)C2=O` (stereo not given): the Potency was 0.224 µM (active). With `CC1(C)C2CC(OC3OC(COC4OCC(O)(CO)C4O)C(O)C(O)C3O)C1(C)CC2O` (stereo not given), the Potency result was “inactive”. `COc1c(-c2ccc3cc(NS(C)(=O)=O)ccc3c2)cc(-n2ccc(=O)[nH]c2=O)cc1C(C)(C)C`: the Potency is 16.4 µM (active). For the compound `CCN(CC)CCCCNc1ncc2cc(-c3c(Cl)cccc3Cl)c(NC(=O)NC(C)(C)C)nc2n1`, the Potency is 0.58 µM (active). On the same count and under the same terms, the figure for `CN1CCC(c2cn(C)c3ccc(OS(=O)(=O)c4c(F)cccc4F)cc23)CC1` is 14.6 µM (active). On the same count and under the same terms, with `C=C(C(=O)OC)[C@@H]1CC=C2C=CC(=O)[C@H](C)[C@@]2(C)C1` the figure was 18.4 µM (active).

Source of the values: PubChem BioAssay (NCATS).
